# Screens from PubChem BioAssay.
# The list is not random: actives were taken first. Their share in the collection is about 3.5%.
# TEAD-YAP inh: TEAD-YAP interaction inhibition, primary screen, TEAD-YAP interaction inhibitor project, luminescence, HEK-TIYL cells; TEAD-Gal4/YAP UAS-luciferase luminescence; inhibition, % at 9.12 µM; 1.4% of 640,000 active; in the data active = inhibition above about 32%;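 note: 0% = median of test compound wells and 100% = reference inhibitor wells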
# FBW7 act: FBW7 E3 ligase activators, primary screen, biochemical, AlphaScreen, human; F-box/WD repeat-containing protein 7 (Homo sapiens), Q969H0; 0.13% of 650,000 active; AlphaScreen FBW7–phospho-cyclin E peptide binding, activator screen; normalized activity (activation), % at 26.1 µM; AID 1259310, 2017; in the data active = normalized activity above about 1.9%;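 note: purified mutant Fbw7 with reduced substrate affinity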
# GPR151 ag: activators of human GPR151, primary screen, cell-based, PathHunter beta-arrestin, luminescence; G-protein coupled receptor 151 (Homo sapiens), Q8TDV0; PathHunter beta-arrestin GPR151 cells; activation, % at 11.2 µM; 1% of 650,000 active; AID 1508602, 2020; in the data active = activation above about 4.9%;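 note: 0% = median of compound wells and 100% = cells with positive control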
# Target sequence (Q8TDV0 whole entry, looked up): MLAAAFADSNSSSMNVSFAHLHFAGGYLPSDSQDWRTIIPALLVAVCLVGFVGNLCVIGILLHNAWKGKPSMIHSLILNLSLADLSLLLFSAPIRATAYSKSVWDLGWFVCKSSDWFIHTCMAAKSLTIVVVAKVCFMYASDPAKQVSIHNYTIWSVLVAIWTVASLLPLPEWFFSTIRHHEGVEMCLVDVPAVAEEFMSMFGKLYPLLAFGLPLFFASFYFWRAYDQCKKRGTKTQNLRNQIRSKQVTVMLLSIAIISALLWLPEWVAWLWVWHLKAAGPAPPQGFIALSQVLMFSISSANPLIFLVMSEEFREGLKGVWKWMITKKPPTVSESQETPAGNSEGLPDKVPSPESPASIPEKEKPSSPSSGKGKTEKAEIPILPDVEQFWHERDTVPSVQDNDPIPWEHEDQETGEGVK
# MITF primary: MITF inhibitors, primary screen, biochemical, AlphaScreen, human; Microphthalmia-associated transcription factor (Homo sapiens), O75030; AlphaScreen MITF homodimerization, bead proximity signal; inhibition, % at 2.6 µM; 0.91% of 650,000 active; in the data active = inhibition above about 50%;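 note: 0% = vehicle wells with protein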
# MITF confirm: MITF inhibitors, retest of hits, confirmation, biochemical, AlphaScreen, triplicate | inhibition, % at 2.6 µM | AID 1259372, 2018 | AlphaScreen MITF homodimerization, biotin/His-MITF beads | 16% of 4,700 active | shares compounds with MITF primary;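 active = inhibition above a cutoff derived from the DMSO control wells, cut at about 28% in these data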;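 note: 0% = MITF dimer wells with DMSO only; inhibitors lower the bead chemiluminescence by keeping MITF from dimerizing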
# AS interf DR: AlphaScreen optical interference compounds, dose response, counter-screen, biochemical, HTS. 6% of 480 active. IC50, µM. AID 1259373, 2018. AlphaScreen optical interference counterscreen, cell-free. shares compounds with MITF primary; call rule not given here
# AS interf ctr: AlphaScreen optical interference compounds, counter-screen for MITF inhibitor project, biochemical, triplicate. shares compounds with MITF primary. LysRS AlphaScreen counterscreen, signal interference. inhibition, % at 2.6 µM. 7.6% of 4,700 active;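 active = inhibition above a cutoff derived from the DMSO control wells, cut at about 30% in these data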
# The depositor's hits bear a star; nt = no result shown.
SMILES,TEAD-YAP inh,FBW7 act,GPR151 ag,MITF primary,MITF confirm,AS interf ctr,others
CCOCCCNCC(=O)Nc1ccccc1N1CCOCC1,-4,0,-1,51*,6,10,
CCCN1CCC(NCCc2ccc(Cl)cc2)CC1,5,0,0,51*,0,1,
O=C1c2ccccc2NC(c2ccc3c(c2)OCO3)N1Cc1ccccc1 (stereo not given),-6,0,0,-1,nt,nt,
CCOC(=O)C1=C(C)N(CC(C)C)C(=O)/C1=C\c1ccc(Cl)cc1,8,0,1,-6,nt,nt,
COc1cc(CN2CCN(S(C)(=O)=O)CC2)ccc1OCc1ccccc1,6,0,2,54*,1,11,
FC(F)(F)c1nn2cc(-c3ccccc3)nc2s1,-42,0,0,-6,nt,nt,
COc1c(O)cc2c(c1O)[C@@H]1O[C@H](CO)[C@@H](O)[C@H](O)[C@H]1OC2=O,-7,0,-2,4,nt,nt,
O=C(O)CCCC[C@H]1SC[C@H]2NC(=O)N[C@H]21,-12,-1,1,117*,123*,101*,
C/C(=N\NC(=O)C(F)(F)F)c1ccc(Cl)cc1Cl,-1,0,0,-1,nt,nt,
c1coc(CNc2ccc3ncc(-c4ccco4)n3n2)c1,0,2,0,56*,84*,19,AS interf DR=>6.5
CCCOC(=O)c1cccc(NC(=O)COc2ccc(Br)cc2)c1,-18,0,1,15,nt,nt,
O=S(=O)(c1ccc2ccccc2c1)N1CCN(C2CCN(Cc3ccccc3)CC2)CC1,9,0,1,52*,4,16,
COCc1ccc(O)c2ncccc12,91*,0,0,91*,109*,101*,
O=C(CCSc1nnc2ccccn12)Nc1ccc(F)cc1,-3,0,0,67*,11,-7,
CCN(CC)C(=O)CN(c1cc(C)cc(C)c1)S(=O)(=O)c1ccccc1,4,0,0,4,nt,nt,
CC(C)(C)Nc1c(-c2ccc(O)cc2O)nc2cnccn12,-15,0,0,3,nt,nt,
c1ccc(C2CCC(N3CCN(Cc4cccnc4)CC3)CC2)cc1 (stereo not given),2,0,-1,65*,-10,12,
COc1cccc(CN2CCC(N3CCCC3)CC2)c1OC,3,0,2,20,nt,nt,
Cc1ccc(C2CC(c3cccc(F)c3)n3ncnc3N2)cc1 (stereo not given),-2,0,1,-6,nt,nt,
CC(=O)N1CCC(Oc2ccc(C(=O)NCCc3ccccc3)cc2)CC1,-15,0,3,-16,nt,nt,
O=C(CN1C(=O)NC2(CCCc3ccccc32)C1=O)N1CCCCCC1 (stereo not given),-1,0,-1,-10,nt,nt,
CCOC(=O)CCCCC(=O)c1[nH]c(=O)[nH]c1CSC(=N)N,-8,0,0,45,nt,nt,
C/C(CC(=O)Nc1ccccc1)=N\NC(=O)CC#N,-9,-1,2,57*,61*,35*,
CCCCNC(=O)c1cc(COc2cccc3cnccc23)on1,14,0,2,1,nt,nt,
CC(NC(=O)c1cccn1C)C12CC3CC(CC(C3)C1)C2 (stereo not given),3,0,0,11,nt,nt,
SMILES,TEAD-YAP inh,FBW7 act,GPR151 ag,MITF primary,MITF confirm,AS interf ctr,others
COCCCNCCCOc1ccc2ccccc2c1Br,1,0,-1,11,nt,nt,
O=C(Nc1ccc2c(c1)OCO2)N1CCN(C2CCCCC2)CC1,-16,0,-1,-1,nt,nt,
CN(Cc1ccco1)S(=O)(=O)c1ccc2[nH]cc(C(=O)O)c(=O)c2c1,-1,0,1,54*,30*,5,AS interf DR=>6.5
CCSc1ccc(-c2ccccn2)nn1,-38,0,-3,82*,76*,97*,
O=C(Nc1ccc(Oc2ccccc2)cc1)C1C2C=CC3(O2)C1C(=O)N(Cc1cccnc1)C3C(=O)NC1CCCCC1 (stereo not given),7,0,-1,9,nt,nt,
O=C(NC1CCCCC1)N1CCN2C(=O)[C@@H]3CSCN3C(=O)[C@H]2C1,14,0,-1,76*,60*,-2,AS interf DR=>6.5
CCc1cc(-c2nc(N)ncc2-c2ccc(Br)cc2)c(O)cc1OC,-3,0,0,1,nt,nt,
Fc1ccc(-c2[nH]ncc2CN2CCCC(N3CCOCC3)C2)cc1 (stereo not given),-2,0,1,-2,nt,nt,
O=C(N/N=C/c1cccc(O)c1O)c1nn(Cc2ccccc2)c(=O)c2ccccc12,-17,-1,-1,25,nt,nt,
Oc1ccc(/C=N/N2CCN(Cc3ccccc3)CC2)cc1O,5,0,0,35,nt,nt,
CCOC(=O)c1c(C)oc2c1c1c(c3ccccc32)OCN(C(C)c2ccccc2)C1 (stereo not given),-98,0,-1,-2,nt,nt,
COc1ccc(/C=C2\N=C(c3ccc4c(c3)OCO4)OC2=O)cc1Cl,0,0,-1,69*,74*,10,AS interf DR=>5.4
CC(=O)c1cccc(-c2cnc3c(NCC4CC4)nccn23)c1,-61,-1,0,7,nt,nt,
O=[N+]([O-])c1ccccc1CN1CCN(C2CC3CCC2C3)CC1 (stereo not given),-2,0,-1,67*,11,11,
N/N=C/C1=C(N2CCOCC2)C(=C\c2ccccc2)/CC1,2,0,1,0,nt,nt,
O=C(CNCc1ccc2c(c1)OCO2)Nc1ccc(N2CCCC2)cc1,-1,0,0,62*,21,23,
COc1ccccc1COCC(O)CNCC1(N2CCCCC2)CCCCC1 (stereo not given),5,0,2,68*,-7,-2,
COc1ccc(CN2CCN(C3CCCC(C)C3)CC2)c(OC)c1OC (stereo not given),-6,0,2,54*,9,13,
O=C(O)c1ccc(NC2OC(CO)C(O)C2O)cc1 (stereo not given),3,0,-2,66*,57*,7,AS interf DR=>5.6
CCC(C)N(C(=O)CSc1nnc(-c2c[nH]c3ccccc23)o1)C1CCS(=O)(=O)C1 (stereo not given),-6,0,-1,4,nt,nt,
O=S(=O)(c1cccc(-c2cn3ccccc3n2)c1)N1CCOCC1,1,0,0,-3,nt,nt,
Cc1nc(-c2ccc(Nc3nccc(-c4ccccc4)n3)cc2)n[nH]1,-33,0,-1,8,nt,nt,
CN(C)C(=O)C1C2NC(=S)N(c3ccc(Br)cc3)C1(C)Oc1ccc(Cl)cc12 (stereo not given),8,0,-1,68*,23,10,
CCOC(=O)CN(C)Cc1ccccc1Br,12,0,-1,59*,-16,-4,
CCCCNC(=O)CCCCCn1nnc2ccccc2c1=O,-5,0,0,73*,0,-1,
